About 2,100 (0.57%) of roughly 370,000 compounds were called active. The full list was thinned out, with actives kept by preference. A number with no mark means an inactive call.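 The calls were made as follows: active = inhibition above mean plus 3 SD of compounds lying within the high and low control bounds (cut at about 19% in these data); inactive = the rest.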

The target in this experiment is Group 3 secretory phospholipase A2 (Homo sapiens) (UniProt Q9NZ20). Kind of experiment: human group III sPLA2 inhibitors, primary screen, biochemical, QFRET, BODIPY PC-A2 liposome substrate (AID 743126).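 Also: 0% = median of test compound wells and 100% = no enzyme DMSO wells.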 As to conditions: QFRET BODIPY PC-A2 liposome hydrolysis, fluorescence; at 12.2 µM; stronger effect = higher value.
Group 3 secretory phospholipase A2 (Homo sapiens), sequence (Q9NZ20 whole entry, looked up): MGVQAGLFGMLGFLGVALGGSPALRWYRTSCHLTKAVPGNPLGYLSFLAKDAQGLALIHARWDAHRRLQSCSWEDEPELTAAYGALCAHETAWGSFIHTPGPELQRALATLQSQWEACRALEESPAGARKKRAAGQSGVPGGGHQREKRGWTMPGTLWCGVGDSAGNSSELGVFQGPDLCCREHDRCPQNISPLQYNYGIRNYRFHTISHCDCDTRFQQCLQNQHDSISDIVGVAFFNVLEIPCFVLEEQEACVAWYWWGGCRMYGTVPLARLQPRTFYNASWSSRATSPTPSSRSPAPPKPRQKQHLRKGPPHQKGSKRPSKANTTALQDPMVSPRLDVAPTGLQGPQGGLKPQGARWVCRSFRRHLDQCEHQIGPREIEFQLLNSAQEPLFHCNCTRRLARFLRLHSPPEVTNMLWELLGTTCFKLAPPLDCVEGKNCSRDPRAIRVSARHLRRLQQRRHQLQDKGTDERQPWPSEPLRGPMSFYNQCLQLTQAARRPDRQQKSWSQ
Turning to `O=C(NNC(=O)C1C2CCC(C2)C1C(=O)O)c1ccc(Cl)cc1` (centres undefined), the inhibition (commonly the relative decrease from the control value, in per cent) was 4.75%.

In the case of `O=C(NCCCNC(=O)NC1CCCCC1)NC1CCCCC1`, the inhibition was 6.47%.

In the case of `CCn1c2ccccc2c2cc(NC(=O)CSc3nnc(-c4ccccc4)n3-c3ccc(C)cc3)ccc21`, the inhibition was -1.34%.

For the compound `CCN(C(=O)[C@@H](C1CC1)[C@@H](O)c1ccc2ccccc2c1)c1ccccc1`, the inhibition was 4.03%.

Take `O=C(CSc1nc2ccccc2n1Cc1ccccc1)NNC(=S)Nc1ccccc1`: the inhibition was 34.3% (active).

`N=C(N)SCc1cccc2ccccc12`: the inhibition was 35.3% (active).

Consider `C=C1C(C(C)C)N(C)C2=NC(c3ccccc3)CC(=O)N12` (centres undefined), for which the inhibition was 0%.

Regarding `Cc1ccc(NC(=S)NNC(=O)CSc2nnc(SCc3ccccc3Cl)s2)cc1`, the inhibition was 19.7% (active).

Consider `Cc1nc(NC(=O)c2ccc3c(c2)OCCO3)ccc1Br`, for which the inhibition was 4.96%.

Regarding `CCN(Cc1ccccc1)C(=O)CN1C(=S)NC(C)(C)CC1C` (centres undefined), the inhibition was 31.1% (active).

For the compound `COc1ccc2c(c1)c(=Cc1ccc(N(C)C)cc1)c1cc(-c3ccccc3)[n+](C)n12`, the inhibition was 31.7% (active).

Consider `CCOc1ccc(NS(=O)(=O)c2ccc(C)c(C(N)=O)c2)cc1`, for which the inhibition was 2.14%.

`COc1ccnc(NC(=S)N2CCN(c3ncc(C(F)(F)F)cc3Cl)CC2)c1`: the inhibition is 23.3% (active).

Regarding `Cc1ccc(CC2(C)C(=O)Nc3ccc(OC(F)(F)F)cc32)cc1` (centres undefined), the inhibition is -5.51%.

As for `CCCc1cc(-c2n[nH]c(=S)n2Cc2ccccc2)cs1`, the inhibition is 2.87%.

For `COc1ccc(C#CCNCc2ccc(OC)cc2OC)cc1`, the inhibition was 12.6%.

As for `CC(=O)/C(=N\Nc1ccc(Cl)cc1Cl)Sc1cccc2cccnc12`, the inhibition is 20.9% (active).

Regarding `CC1CCN(C(=S)NC2CC3CCC2C3)CC1` (centres undefined), the inhibition was 14.4%.

With `O=C(OC12CCCN(C1)/C(=C/c1ccccc1)C2)c1ccco1` (centres undefined), the inhibition is 4.15%.

Regarding `CC1CC(C)(C)NC(=S)N1CCC(=O)N1CCN(Cc2ccccc2)CC1` (centres undefined), the inhibition was 8.05%.

On to `CCSc1nnc(SCC(=O)NNC(=O)c2ccccc2F)s1`, for which the inhibition was 4.1%.

Consider `Cc1cccc(NC(=S)NCc2ccc3[nH]c4c(c3c2)CCCC4)c1`, for which the inhibition was -9.81%.

On to `CCCCOC(=O)CCCc1ccc([N+](=O)[O-])cc1[N+](=O)[O-]`, for which the inhibition was 1.12%.

`C=CCN1C(=O)[C@@H](CC(=O)N2CCN(C(=O)OCC)CC2)[C@]2(C(=O)OCC)CCCCC/C=C/12`: the inhibition was 3.8%.

Regarding `CC(NC(=O)COC(=O)C1CCN(S(=O)(=O)c2ccccc2C(F)(F)F)CC1)c1ccccc1` (centres undefined), the inhibition was -13.3%.

As to `CCCCCCN1CCS(=O)(=O)N(Cc2ccc(C(F)(F)F)cc2)C(C(=O)OC)C1` (centres undefined), the inhibition was 5.31%.

With `O=C1CC(c2ccc3c(c2)OCO3)N=C2N(CC3CC3)C/C(=C/c3ccccc3)N12` (centres undefined), the inhibition is -10.4%.

`O=C(O)/C=C/C(=O)NNc1ccc([N+](=O)[O-])cc1`: the inhibition was -1.39%.

`O=C(Cc1c(Cl)cccc1Cl)NC1CC1`: the inhibition was 2.07%.

`O=C(C1CCN(S(=O)(=O)c2ccccc2)CC1)N1CCN(C2CCCCC2)CC1`: the inhibition is 8.19%.

As to `CC(=O)O[C@@]1(C(C)=O)CCC2[C@H]3C=C(C)C4=CC(=O)CC[C@@]4(C)C3CC[C@]21C` (some centres undefined), the inhibition is 14%.

Regarding `Cc1c(Cl)cccc1NC(=S)NCC(O)c1ccccc1` (centres undefined), the inhibition is 8.54%.

For the compound `COc1ccc(Cl)cc1C(=O)NNC(=S)NC1CCCC1`, the inhibition is 26.5% (active).

`O=S(=O)(c1ccccc1)N1CCC(c2nc3ccccc3o2)CC1`: the inhibition was -1.51%.

For the compound `COc1ccc(N2CCN(CCNS(=O)(=O)c3ccc([N+](=O)[O-])cc3)CC2)cc1`, the inhibition was -4.09%.

As to `CC(c1c[nH]c2ccccc12)c1c(-c2ccccc2)n(C)c2ccccc12` (centres undefined), the inhibition was -21.1%.

As to `COC(=O)[C@]1(C#N)CC(=O)N(CC2CCCCC2)[C@@H]1c1ccccc1`, the inhibition was 4.27%.

Regarding `O=C(CN1CCN(c2ccc(O)cc2)CC1)Nc1ccc(-c2ccccc2)cc1`, the inhibition is 2.26%.

Turning to `C=C(C)C#CC(Cc1ccccc1)NCC1CC1` (centres undefined), the inhibition was 4.73%.

Consider `O=C(c1ccccc1)c1ccc(-c2ccccc2C(=O)NC2CCCCN(Cc3ccc(Cl)cc3)C2=O)cc1` (centres undefined), for which the inhibition was -1.89%.

As to `COP(=O)(O)CNC(=O)OCc1ccccc1`, the inhibition was 2.13%.

In the case of `CC(C)OC(=O)c1ccc(NCc2cc(O)ccc2O)cc1Cl`, the inhibition is 32.5% (active).

On to `COc1cccc(CNC(=O)CCN2C(=S)NC(C)(C)CC2C)c1` (centres undefined), for which the inhibition is 6.8%.

For `C=CS(=O)(=O)N(Cc1nnn(Cc2ccccc2)c1Br)[C@H](C(=O)OC)C(C)C`, the inhibition was 4.97%.

As to `CC(C)(C)c1ccc(CSc2nnc(-c3cccs3)o2)cc1`, the inhibition is -0.56%.

Turning to `Cc1ccc(C2CC(c3cccc(Br)c3)n3nc(N)nc3N2)cc1` (centres undefined), the inhibition is 9.36%.

Turning to `Cc1cc(C)n(-c2nc(C(F)(F)F)nc3ccccc23)n1`, the inhibition is 1.7%.

Take `CC(NCc1ccco1)C(=O)N1CCCCC1` (centres undefined): the inhibition is 3.8%.

Consider `Cc1ccccc1-n1c(SCC(=O)Nc2cccc3ccccc23)nc(O)cc1=O`, for which the inhibition is -4.85%.

In the case of `Cc1ccc(-c2nnc(SCC(=O)Nc3ccc(Oc4ccccc4)cc3)n2Cc2ccco2)cc1`, the inhibition was -6.88%.

With `CC1Oc2ccccc2N(Cc2cccnc2)C1=O` (centres undefined), the inhibition was 7.65%.

With `CC(NS(=O)(=O)c1ccc(OCC(=O)N2CCCC2)cc1)c1ccccc1` (centres undefined), the inhibition was 5.02%.

With `CCC[C@H]1C(=O)CC[C@@]23CCCN2C(=O)CCC[C@@H]13`, the inhibition is 9.16%.

Regarding `NC(=O)C1(Nc2ccc(-c3ccccc3)cc2)CCCC1`, the inhibition is 0.79%.
